Data reported in publication PMC7862700, “An all-to-all approach to the identification of sequence-specific readers for epigenetic DNA modifications on cytosine”.

Experiments:
Test in all cases: DAPPL (digital affinity profiling via proximity ligation, sequencing); 10 mM Tris-HCl pH 7.5, 50 mM NaCl, 1 mM DTT, 4% glycerol, room temperature, 30 min; GST-TFs on glutathione beads, 16-mer random dsDNA library, 0.1% formaldehyde crosslink after washing; high values mean tight binding
Conditions in all cases: protein: recombinant; tags: N-terminal GST; dsDNA, one strand shown
ERF = target: T1, ERF (Homo sapiens, UniProt P50548 1-548)
T1 sequence: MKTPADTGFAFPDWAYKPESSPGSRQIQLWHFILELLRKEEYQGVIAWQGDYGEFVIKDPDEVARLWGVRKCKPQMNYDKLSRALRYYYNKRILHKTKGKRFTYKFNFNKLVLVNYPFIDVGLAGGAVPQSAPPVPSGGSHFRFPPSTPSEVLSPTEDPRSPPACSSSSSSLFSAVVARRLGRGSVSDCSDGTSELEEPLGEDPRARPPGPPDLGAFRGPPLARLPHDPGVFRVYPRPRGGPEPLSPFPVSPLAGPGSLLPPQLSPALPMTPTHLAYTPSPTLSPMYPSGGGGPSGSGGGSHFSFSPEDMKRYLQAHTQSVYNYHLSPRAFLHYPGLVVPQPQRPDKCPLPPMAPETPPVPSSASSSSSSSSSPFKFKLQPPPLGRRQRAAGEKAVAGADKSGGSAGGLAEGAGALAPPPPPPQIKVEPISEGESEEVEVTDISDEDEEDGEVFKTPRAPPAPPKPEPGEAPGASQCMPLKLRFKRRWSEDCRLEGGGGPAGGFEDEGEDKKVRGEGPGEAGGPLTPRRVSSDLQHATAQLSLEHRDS
Procedure, shortened: (§1)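 Pools of DNA-barcoded human transcription factors, expressed in yeast as GST fusions on glutathione beads and combined with a tag-only sample, were incubated with 200 nmole of a 16-mer random double-stranded DNA library. Incubation took 30 min at room temperature in Tris/NaCl/DTT/glycerol buffer and was followed by washing, 0.1% formaldehyde crosslinking, proximity ligation (BsaI/T4 ligase, 1 h, 37 °C), PCR amplification and sequencing on an Illumina NextSeq500. Binding signal is the ratio of a hexamer's read frequency for a factor to its frequency for the tag-only sample.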

ETV3L = target: T2, ETV3L (Homo sapiens, UniProt Q6ZN32 1-361)
T2 sequence: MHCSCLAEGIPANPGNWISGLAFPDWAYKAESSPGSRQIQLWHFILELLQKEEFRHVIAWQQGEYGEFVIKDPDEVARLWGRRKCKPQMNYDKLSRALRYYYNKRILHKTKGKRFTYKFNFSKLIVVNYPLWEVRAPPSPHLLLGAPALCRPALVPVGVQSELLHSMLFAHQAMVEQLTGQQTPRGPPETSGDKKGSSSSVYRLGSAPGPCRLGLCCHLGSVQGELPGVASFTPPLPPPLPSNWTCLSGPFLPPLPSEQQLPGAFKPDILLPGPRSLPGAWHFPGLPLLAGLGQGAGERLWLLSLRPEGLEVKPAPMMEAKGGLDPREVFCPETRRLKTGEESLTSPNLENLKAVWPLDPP
Procedure, shortened: as §1

ETS2 = target: T3, ETS2 (Homo sapiens, UniProt P15036 1-469)
T3 sequence: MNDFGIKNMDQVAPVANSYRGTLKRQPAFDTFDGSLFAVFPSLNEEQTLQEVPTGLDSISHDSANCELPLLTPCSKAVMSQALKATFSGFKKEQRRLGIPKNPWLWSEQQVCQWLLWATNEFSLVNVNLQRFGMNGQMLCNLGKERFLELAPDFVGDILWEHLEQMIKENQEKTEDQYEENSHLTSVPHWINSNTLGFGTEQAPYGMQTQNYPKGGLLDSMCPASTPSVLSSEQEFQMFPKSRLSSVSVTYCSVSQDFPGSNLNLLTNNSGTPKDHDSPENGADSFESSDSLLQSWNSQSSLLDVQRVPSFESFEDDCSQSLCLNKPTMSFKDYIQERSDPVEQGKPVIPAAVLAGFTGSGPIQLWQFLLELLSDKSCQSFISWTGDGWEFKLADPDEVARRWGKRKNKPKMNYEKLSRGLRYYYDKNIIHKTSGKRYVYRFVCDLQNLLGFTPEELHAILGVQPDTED
Procedure, shortened: as §1

SPDEF = target: T4, SPDEF (Homo sapiens, UniProt O95238 1-335)
T4 sequence: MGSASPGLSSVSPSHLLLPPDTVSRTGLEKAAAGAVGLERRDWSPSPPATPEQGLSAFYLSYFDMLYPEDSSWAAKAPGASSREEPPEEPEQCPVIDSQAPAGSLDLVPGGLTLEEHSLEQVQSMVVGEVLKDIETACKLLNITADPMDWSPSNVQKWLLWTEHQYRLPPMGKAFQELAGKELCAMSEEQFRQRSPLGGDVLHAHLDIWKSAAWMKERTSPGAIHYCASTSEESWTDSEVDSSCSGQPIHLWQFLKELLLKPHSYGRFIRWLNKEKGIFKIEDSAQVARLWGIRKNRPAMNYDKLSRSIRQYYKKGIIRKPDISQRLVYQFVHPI
Procedure, shortened: as §1

ETV7 = target: T5, ETV7 (Homo sapiens, UniProt Q9Y603 1-341)
T5 sequence: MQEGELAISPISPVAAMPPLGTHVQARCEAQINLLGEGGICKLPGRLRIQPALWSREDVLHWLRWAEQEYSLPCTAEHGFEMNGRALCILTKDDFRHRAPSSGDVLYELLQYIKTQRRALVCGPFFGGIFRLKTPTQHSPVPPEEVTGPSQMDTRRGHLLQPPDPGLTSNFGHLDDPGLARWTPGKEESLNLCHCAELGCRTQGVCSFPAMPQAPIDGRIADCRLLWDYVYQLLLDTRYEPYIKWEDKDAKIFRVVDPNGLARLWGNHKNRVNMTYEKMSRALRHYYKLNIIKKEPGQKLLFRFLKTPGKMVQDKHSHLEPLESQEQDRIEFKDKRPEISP
Procedure, shortened: as §1

ELF5 = target: T6, ELF5 (Homo sapiens, UniProt Q9UKW6-2 1-255)
T6 sequence: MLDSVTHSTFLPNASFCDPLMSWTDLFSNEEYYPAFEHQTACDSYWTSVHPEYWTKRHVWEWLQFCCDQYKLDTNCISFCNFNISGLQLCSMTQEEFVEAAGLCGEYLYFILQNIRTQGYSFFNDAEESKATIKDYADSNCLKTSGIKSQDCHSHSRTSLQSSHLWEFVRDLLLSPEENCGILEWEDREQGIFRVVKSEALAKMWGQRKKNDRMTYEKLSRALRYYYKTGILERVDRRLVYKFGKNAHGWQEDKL
Procedure, shortened: as §1

ETV3 = target: T7, ETV3 (Homo sapiens, UniProt P41162-2 1-143)
T7 sequence: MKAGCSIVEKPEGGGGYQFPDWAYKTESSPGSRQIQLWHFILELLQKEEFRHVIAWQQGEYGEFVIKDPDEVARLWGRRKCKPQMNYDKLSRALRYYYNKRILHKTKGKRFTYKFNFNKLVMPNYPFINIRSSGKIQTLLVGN
Procedure, shortened: as §1

ETV6 = ETV6 (Homo sapiens, UniProt P41212 1-452)
Procedure, shortened: as §1

Chain of ETV6 (P41212 whole entry): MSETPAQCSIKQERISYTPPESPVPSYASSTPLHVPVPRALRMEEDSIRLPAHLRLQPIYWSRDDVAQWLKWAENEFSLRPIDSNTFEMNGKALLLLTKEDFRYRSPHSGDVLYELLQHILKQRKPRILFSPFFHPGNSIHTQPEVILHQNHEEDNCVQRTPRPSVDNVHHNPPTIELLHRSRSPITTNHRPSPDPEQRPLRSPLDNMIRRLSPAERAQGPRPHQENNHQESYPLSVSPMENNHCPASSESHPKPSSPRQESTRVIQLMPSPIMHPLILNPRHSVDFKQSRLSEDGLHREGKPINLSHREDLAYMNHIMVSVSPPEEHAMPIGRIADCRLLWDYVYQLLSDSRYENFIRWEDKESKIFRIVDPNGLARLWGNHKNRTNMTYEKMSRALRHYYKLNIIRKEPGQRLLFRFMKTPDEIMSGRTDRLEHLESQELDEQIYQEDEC

Sequence	binding signal (ERF)	binding signal (ETV3L)	binding signal (ETS2)	binding signal (SPDEF)	binding signal (ETV7)	binding signal (ELF5)	binding signal (ETV3)	binding signal (ETV6)
ACTACG	1.34 fold enrichment (6-mer frequency, TF over GST control)	1.31 fold enrichment (6-mer frequency, TF over GST control)	1.26 fold enrichment (6-mer frequency, TF over GST control)	1.27 fold enrichment (6-mer frequency, TF over GST control)	1.4 fold enrichment (6-mer frequency, TF over GST control)	1.33 fold enrichment (6-mer frequency, TF over GST control)	1.35 fold enrichment (6-mer frequency, TF over GST control)	1.32 fold enrichment (6-mer frequency, TF over GST control)
CGAATA	1.19 fold enrichment (6-mer frequency, TF over GST control)	1.2 fold enrichment (6-mer frequency, TF over GST control)	1.12 fold enrichment (6-mer frequency, TF over GST control)	1.1 fold enrichment (6-mer frequency, TF over GST control)	1.18 fold enrichment (6-mer frequency, TF over GST control)	1.11 fold enrichment (6-mer frequency, TF over GST control)	1.21 fold enrichment (6-mer frequency, TF over GST control)	1.18 fold enrichment (6-mer frequency, TF over GST control)
TTGCCT	1.18 fold enrichment (6-mer frequency, TF over GST control)	1.34 fold enrichment (6-mer frequency, TF over GST control)	1.24 fold enrichment (6-mer frequency, TF over GST control)	1.18 fold enrichment (6-mer frequency, TF over GST control)	1.23 fold enrichment (6-mer frequency, TF over GST control)	1.19 fold enrichment (6-mer frequency, TF over GST control)	1.14 fold enrichment (6-mer frequency, TF over GST control)	1.1 fold enrichment (6-mer frequency, TF over GST control)
TTCTAT	1.46 fold enrichment (6-mer frequency, TF over GST control)	1.35 fold enrichment (6-mer frequency, TF over GST control)	1.38 fold enrichment (6-mer frequency, TF over GST control)	1.35 fold enrichment (6-mer frequency, TF over GST control)	1.33 fold enrichment (6-mer frequency, TF over GST control)	1.3 fold enrichment (6-mer frequency, TF over GST control)	1.33 fold enrichment (6-mer frequency, TF over GST control)	1.28 fold enrichment (6-mer frequency, TF over GST control)
TATAGG	1.18 fold enrichment (6-mer frequency, TF over GST control)	1.14 fold enrichment (6-mer frequency, TF over GST control)	1.13 fold enrichment (6-mer frequency, TF over GST control)	1.19 fold enrichment (6-mer frequency, TF over GST control)	1.22 fold enrichment (6-mer frequency, TF over GST control)	1.23 fold enrichment (6-mer frequency, TF over GST control)	1.17 fold enrichment (6-mer frequency, TF over GST control)	1.11 fold enrichment (6-mer frequency, TF over GST control)
TTATAC	1.55 fold enrichment (6-mer frequency, TF over GST control)	1.39 fold enrichment (6-mer frequency, TF over GST control)	1.42 fold enrichment (6-mer frequency, TF over GST control)	1.38 fold enrichment (6-mer frequency, TF over GST control)	1.53 fold enrichment (6-mer frequency, TF over GST control)	1.39 fold enrichment (6-mer frequency, TF over GST control)	1.37 fold enrichment (6-mer frequency, TF over GST control)	1.42 fold enrichment (6-mer frequency, TF over GST control)
TTAAAC	1.39 fold enrichment (6-mer frequency, TF over GST control)	1.36 fold enrichment (6-mer frequency, TF over GST control)	1.2 fold enrichment (6-mer frequency, TF over GST control)	1.18 fold enrichment (6-mer frequency, TF over GST control)	1.14 fold enrichment (6-mer frequency, TF over GST control)	1.18 fold enrichment (6-mer frequency, TF over GST control)	1.23 fold enrichment (6-mer frequency, TF over GST control)	1.3 fold enrichment (6-mer frequency, TF over GST control)
ATGCTT	1.27 fold enrichment (6-mer frequency, TF over GST control)	1.36 fold enrichment (6-mer frequency, TF over GST control)	1.28 fold enrichment (6-mer frequency, TF over GST control)	1.32 fold enrichment (6-mer frequency, TF over GST control)	1.33 fold enrichment (6-mer frequency, TF over GST control)	1.38 fold enrichment (6-mer frequency, TF over GST control)	1.31 fold enrichment (6-mer frequency, TF over GST control)	1.3 fold enrichment (6-mer frequency, TF over GST control)
ACATAA	1.05 fold enrichment (6-mer frequency, TF over GST control)	1.1 fold enrichment (6-mer frequency, TF over GST control)	1.07 fold enrichment (6-mer frequency, TF over GST control)	1.03 fold enrichment (6-mer frequency, TF over GST control)	1.11 fold enrichment (6-mer frequency, TF over GST control)	1.09 fold enrichment (6-mer frequency, TF over GST control)	1.09 fold enrichment (6-mer frequency, TF over GST control)	1.08 fold enrichment (6-mer frequency, TF over GST control)
TACGTA	1.3 fold enrichment (6-mer frequency, TF over GST control)	1.38 fold enrichment (6-mer frequency, TF over GST control)	1.42 fold enrichment (6-mer frequency, TF over GST control)	1.35 fold enrichment (6-mer frequency, TF over GST control)	1.15 fold enrichment (6-mer frequency, TF over GST control)	1.31 fold enrichment (6-mer frequency, TF over GST control)	1.37 fold enrichment (6-mer frequency, TF over GST control)	1.32 fold enrichment (6-mer frequency, TF over GST control)
CTATAC	1.21 fold enrichment (6-mer frequency, TF over GST control)	1.19 fold enrichment (6-mer frequency, TF over GST control)	1.28 fold enrichment (6-mer frequency, TF over GST control)	1.39 fold enrichment (6-mer frequency, TF over GST control)	1.19 fold enrichment (6-mer frequency, TF over GST control)	1.26 fold enrichment (6-mer frequency, TF over GST control)	1.24 fold enrichment (6-mer frequency, TF over GST control)	1.28 fold enrichment (6-mer frequency, TF over GST control)
TCTAAG	1.25 fold enrichment (6-mer frequency, TF over GST control)	1.17 fold enrichment (6-mer frequency, TF over GST control)	1.23 fold enrichment (6-mer frequency, TF over GST control)	1.1 fold enrichment (6-mer frequency, TF over GST control)	1.29 fold enrichment (6-mer frequency, TF over GST control)	1.23 fold enrichment (6-mer frequency, TF over GST control)	1.24 fold enrichment (6-mer frequency, TF over GST control)	1.17 fold enrichment (6-mer frequency, TF over GST control)
CCTTGC	1.43 fold enrichment (6-mer frequency, TF over GST control)	1.42 fold enrichment (6-mer frequency, TF over GST control)	1.22 fold enrichment (6-mer frequency, TF over GST control)	1.34 fold enrichment (6-mer frequency, TF over GST control)	1.41 fold enrichment (6-mer frequency, TF over GST control)	1.28 fold enrichment (6-mer frequency, TF over GST control)	1.35 fold enrichment (6-mer frequency, TF over GST control)	1.21 fold enrichment (6-mer frequency, TF over GST control)
TGCTAA	1.13 fold enrichment (6-mer frequency, TF over GST control)	1.25 fold enrichment (6-mer frequency, TF over GST control)	1.34 fold enrichment (6-mer frequency, TF over GST control)	1.32 fold enrichment (6-mer frequency, TF over GST control)	1.28 fold enrichment (6-mer frequency, TF over GST control)	1.25 fold enrichment (6-mer frequency, TF over GST control)	1.22 fold enrichment (6-mer frequency, TF over GST control)	1.29 fold enrichment (6-mer frequency, TF over GST control)
TAAGAT	1.3 fold enrichment (6-mer frequency, TF over GST control)	1.12 fold enrichment (6-mer frequency, TF over GST control)	1.19 fold enrichment (6-mer frequency, TF over GST control)	1.31 fold enrichment (6-mer frequency, TF over GST control)	1.19 fold enrichment (6-mer frequency, TF over GST control)	1.11 fold enrichment (6-mer frequency, TF over GST control)	1.2 fold enrichment (6-mer frequency, TF over GST control)	1.28 fold enrichment (6-mer frequency, TF over GST control)
